Assay results as given in PubChem BioAssay (EPA / NIEHS).
“And” between values parts separate entries of the source, which are not always exact repeats. Equal values may be shown once. The source holds several records for some structures; these can differ, active in one and inactive in another. The source made the active and inactive calls. Rule for the calls: active = hit-call score of the fitted dose curve at least 0.9, where 1 is the maximum; inactive = score below 0.9.

Columns and labels:
[1] = UKN2_HCS_IMR90_neural_migration: University of Konstanz (UKN) Leist Lab Neural Crest Cell Migration Assay in human induced IMR90 Pluripotent Stem Cells (UKN2) (AID 2284204); settings: actives raise or lower the signal
Method: UKN2_HCS_IMR90 is a cell-based, multiplexed-readout assay screening for neural crest cell migration and cell viability that uses IMR90 (neural crest cells differentiated from iPSC), a human embryo cell line, with measurements taken at […] after chemical dosing in a microplate: 96-well plate. UKN2, also known as cMINC, is an assay that uses IMR90 cells (neural crest cells differentiated from iPSC) as a model of neural crest cell migration. 24 hr after cell seeding, cell migration was initiated and proceeded for 24 hr. Then, chemical was applied, and after 24 hr of exposure migration and viability were assessed using high-content imaging of cells stained with calcein-AM and Hoechst H-33342.UKN2_HCS_IMR90_neural_migration is an assay component measured from the UKN2_HCS_IMR90 assay. It is designed to make measurements of neural crest cell migration, a form of morphology reporter, as detected with Fluorescence intensity signals by HCS Fluorescent Imaging.The assay endpoint UKN2_HCS_IMR90_neural_migration was analyzed with bidirectional fitting relative to DMSO as the negative control and baseline of activity. Using a type of morphology reporter, gain or loss-of-signal activity can be used to understand developmental effects. To generalize the intended target to other relatable targets, this assay endpoint is annotated to the neurodevelopment intended target family, where the subfamily is neural crest cell migration.
The wells are coated with PLO/laminin/fibronectin. Then, silicone stoppers are placed into the wells of a 96-well plate. Cells are seeded around the stoppers and allowed to attach for 24 hours. Day 0: The silicone stoppers are removed and the medium is replaced with pre-warmed, fresh N2-S medium containing the cytokines EGF and FGF. Cells are allowed to migrate into the cell free area. Day 1: 25 ul of the 5x concentrated toxicants are added to the wells. The cells plus toxicants are incubated for 24 h. Day 2: Cells are stained with calcein-AM and Hoechst (H-33342) for 30 min before imaging with a high content imaging microscope. Quantification of migration and viability is done by high content imaging analysis.

[2] = IUF_NPC1b_proliferation_BrdU_72hr: Leibniz Research Institute for Environmental Medicine (IUF) 72-hour Neural Progenitor Cell Bromodeoxyuridine (BrdU) Proliferation Assay (NPC1b) (AID 2284207)
Summary of the method: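 Human fetal cortex-derived (GW 16-19) neural progenitor spheres, 0.25-0.35 mm, one per well in EGF/FGF proliferation medium, exposed to compound for 72 h at 37C, pH 7.2-7.6. BrdU incorporation over the final 16 h read by luminescence ELISA, relative to DMSO.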

[3] = IUF_NPC1a_proliferation_area_72hr: Leibniz Research Institute for Environmental Medicine (IUF) 72-hour Neural Progenitor Cell Proliferation Area Assay (NPC1a) (AID 2284208)
Summary of the method: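 Proliferation read as increase in sphere area by phase-contrast imaging over 72 h continuous compound exposure (no renewal) of hNPC spheres grown with EGF/FGF at 37C, 5% CO2. Growth-factor withdrawal served as positive control; DMSO as baseline.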

[4] = IUF_NPC1_viability_72hr: Viability Assessment at 72 hours in the Leibniz Research Institute for Environmental Medicine (IUF) Neural Progenitor Cell Proliferation Assay (NPC1) (AID 2284209)
Summary of the method: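 Three-day continuous exposure of human neural progenitor spheres under EGF/FGF-driven proliferation; cell viability scored by alamar blue signal versus DMSO.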

[5] = CCTE_Mundy_HCI_Cortical_Synap_Neur_Matur_NeuriteSpotCountPerNeuriteLength: CCTE's Synaptogenesis and Neurite Maturation Assay in rat cortical cells for Neurite Spot Count per Neurite Length, Mundy Lab (AID 2284210)
Summary of the method: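 Synaptophysin spots per unit neurite length, measured by automated imaging of MAP2/synaptophysin/Hoechst-stained neurons. Cultures from rat cortex received chemical at DIV 7 with media change through DIV 12; glial growth arrested by AraC at DIV 5; DMSO baseline.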

[6] = CCTE_Mundy_HCI_Cortical_Synap_Neur_Matur_BPCount: CCTE's Synaptogenesis and Neurite Maturation Assay in rat cortical cells for Branch Point Count, Mundy Lab (AID 2284211)
Summary of the method: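 In this multiplexed morphology assay, cortical cells from rat receive chemicals at DIV 7 and are fixed at DIV 12, then immunostained and imaged; branch points are counted, with DMSO as baseline.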

[7] = CCTE_Mundy_HCI_Cortical_NOG_NeuriteCount: CCTE's Neurite Outgrowth Assay in rat cortical cells for Neurite Count, Mundy Lab (AID 2284212);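 note: cells fixed about two days after chemical exposure began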
Summary of the method: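 Rat cortical primary cells; compound added 2 h post-plating, 1/10 dilution of working solution. Anti-betaIII-tubulin/AF488 ICC; ArrayScan neurite count vs DMSO.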

[8] = CCTE_Mundy_HCI_Cortical_NOG_NeuriteLength: CCTE's Neurite Outgrowth Assay in rat cortical cells for Neurite Length, Mundy Lab (AID 2284213);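 note: neurites imaged about 48 to 50 h after chemical exposure began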
Summary of the method: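 First, rat primary cortical cells were plated and, 2 h later, given test chemical as a 1/10 dilution. Finally, βIII-tubulin immunostaining enabled automated imaging of neurite length.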

[9] = CCTE_Mundy_HCI_Cortical_Synap_Neur_Matur_NeuriteLength: CCTE's Synaptogenesis and Neurite Maturation Assay in rat cortical cells for Neurite Length, Mundy Lab (AID 2284214)
Method: CCTE_Mundy_HCI_Cortical_Synap&Neurite_Matur is a multiplexed, cell-based-readout assay that uses rat primary cortical cells with measurements taken at 288.33 hours after chemical dosing in a microplate: 96-well plate.CCTE_Mundy_HCI_Cortical_Synap_Neur_Matur_NeuriteLength is one of eight components of the CCTE_Mundy_HCI_Cortical_Synap&Neurite_Matur assay. It measures synaptogenesis and neurite maturation related to neurite length using High Content Imaging of fluorescently labelled markers.[…] Using a type of morphology reporter, loss -of-signal activity can be used to understand developmental effects.
Cells are plated onto 96 well plates and allowed 2 hr for attachment to the substrate. At days in vitro (DIV) 5, Cytosine Arabinoside (AraC) is added to arrest glial cell growth. Chemicals are dosed and a media change is performed at DIV 7 of differentiation and is continued through DIV 12 when the experiment is terminated. Cells are fixed with […] and Hoechst Dye. Cells are stained using Millipore Mouse anti-MAP2MAB3418 (1:800) and Millipore Rabbit anti-Synaptophysinsc-1750 (1:250) primary antibodies and Alexa Fluor-488 goat anti-mouse and AlexaFluor-546 goat anti-rabbit secondary antibodies to label neuronal cell nuclei, synapses and neurites. A Cellomics ArrayScan VTi HCS Reader is used for automated image acquisition and analysis of neurite outgrowth.

[10] = UKN4_HCS_LUHMES_neurite_outgrowth: University of Konstanz (UKN) Leist Lab Neurite Outgrowth Assay in human LUHMES cells (UKN4) (AID 2284206); settings: actives raise or lower the signal
Summary of the method: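 Neurite area in dopaminergic-model LUHMES neurons is measured by high-content imaging of calcein-AM after 24 h treatment starting shortly after day-2 replating; Hoechst staining tracks viability.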

Measured: AC50

COP(=O)(OC)O/C(=C\Cl)c1cc(Cl)c(Cl)cc1Cl
active: [2] 51.5 µM | [3] 41.6 µM | [4] 34.3 µM | [7] 34 µM and 32.9 µM | [8] 32.5 µM and 31.3 µM
inactive: [1] | [5] | [6] | [9]

CCOP(=S)(OCC)Oc1nc(Cl)c(Cl)cc1Cl
active: [10] 218 µM | [5] 50 µM | [6] 26.7 µM | [7] 32.4 µM | [8] 32 µM and 33.4 µM | [9] 31.2 µM and 29 µM
inactive: [1] | [2] | [3] | [4] | [5]

O=C1C2(Cl)C3(Cl)C4(Cl)C(Cl)(Cl)C5(Cl)C3(Cl)C1(Cl)C5(Cl)C24Cl (centres undefined)
inactive: [5]
active: [1] 2.17 µM | [10] 3.44 µM | [6] 22.7 µM | [7] 22.7 µM | [8] 16.7 µM | [9] 21.5 µM

C=C(C)C(=O)[O][Sn]([CH2]CCC)([CH2]CCC)[CH2]CCC
active: [1] 0.168 µM | [10] 0.0977 µM | [5] 0.0607 µM | [6] 0.0799 µM | [7] 0.123 µM | [8] 0.0893 µM | [9] 0.161 µM
